About 11,000 (3.5%) of roughly 310,000 compounds were called active. A call without a number means that no potency is given here. Not shown: some 8% with an inconclusive outcome. Calls follow the shape of the dose curve; as a rule, active = well fitted inhibition curve with a large enough effect; inconclusive = small, poorly fitted or top-dose-only effect, or effect the other way; inactive = flat fitted curve, though single readings scatter. The full list was thinned out, with actives kept by preference.
Experiment: VP16 counterscreen qHTS for inhibitors of ROR gamma transcriptional activity;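 also: Gal4-VP16 expression switched on by copper sulfate through the metallothionein promoter; nearly all actives have a fitted effect of over 50% in size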
Conditions: Drosophila S2 Gal4-VP16 UAS-luciferase, luminescence, 20 h; series mostly up to 53.6 µM
For `CN(C)CCCNC(=S)NCc1ccc(Cl)cc1`, the Potency was “inactive”.
With `Cc1cc(N2C(=O)C(O)=C(C(=O)c3ccc(C)o3)C2c2ccc(OCc3ccccc3)cc2)no1` (stereo not drawn) the Potency was “inactive”.
In the case of `CC(C)CC(=O)NC(=S)Nc1cc(C(=O)O)ccc1Cl`, the Potency is reported as “inactive”.
For `CCCCCCn1cc(C(=O)O)c(=O)c2cc(F)c(N3CCCCC3)cc21`, the Potency was “inactive”.
With `COc1ccc(C2c3[nH]c4ccccc4c3C[C@H]3C(=O)N(CC(C)C)CC(=O)N23)c(OC)c1` (stereo partly drawn) the Potency was “inactive”.
With `CCOC(=O)c1c(-c2ccc(C)cc2)csc1/N=C(\C)C1=C(O)c2ccccc2C1=O` the Potency was “inactive”.
In the case of `C=CCNC(=S)N/N=C/c1ccc(OCc2ccccc2)cc1`, the Potency is reported as “inactive”.
For `O=[N+]([O-])c1cc([N+](=O)[O-])c(Oc2cc(F)cc(F)c2F)cc1NN1CCCCC1`, the Potency was “inactive”.
For `C/C(=N\NC(=O)c1nc(C)cc(C)n1)c1ccccc1`, the Potency was “inactive”.
For `CC(C)(C)c1ccc(Oc2ccc(N)cc2)cc1`, the Potency was 7.08 µM (active).
In the case of `COc1ccc(CN2CC(C(=O)NCCc3ccc(Cl)cc3)CC2=O)cc1` (stereo not drawn), the Potency is reported as “inactive”.
In the case of `Cc1cc(OCc2cc(C(=O)NCc3cc(C(C)C)no3)no2)cc(C)c1Cl`, the Potency is reported as “inactive”.
In the case of `O=C(NNS(=O)(=O)c1ccc([N+](=O)[O-])cc1)C1CCCCC1`, the Potency is reported as “inactive”.
In the case of `Brc1ccc2ncnc(NCc3cccnc3)c2c1`, the Potency is reported as “inactive”.
In the case of `Cc1ccc(S(=O)(=O)N(C)CC(=O)NCCc2c[nH]c3ccccc23)cc1`, the Potency is reported as “inactive”.
In the case of `CCOc1ccc(C(=O)COC(=O)c2ccc(-n3cnnn3)cc2)cc1`, the Potency is reported as “inactive”.
With `CC(C)(C)NC(=O)C(=O)NN=C1CCCCCCC1` the Potency was “inactive”.
For `Cc1cccc(OCC(=O)NCCCNC(=O)c2ccccn2)c1`, the Potency was “inactive”.
With `Cc1cccc(N2CCN(S(=O)(=O)c3ccc(-c4cc(C)no4)s3)CC2C)c1` (stereo not drawn) the Potency was “inactive”.
For `CN(C)S(=O)(=O)c1ccc(C(=O)NCCN=C2NS(=O)(=O)c3ccccc32)cc1`, the Potency was “inactive”.
For `Cc1ccsc1/C=N/Nc1ccc(Cl)nn1`, the Potency was “inactive”.
For `Cc1cccc([C@@H]2[C@@H]3C(=O)N(Cc4ccccc4)C(=O)[C@@H]3[C@]3(C)C(=O)N(c4ccc(Br)cc4)C(=O)N23)c1`, the Potency was “inactive”.
For `COCC1CCN(C(=O)CCc2nnc(C3(c4ccc(Cl)cc4)CCC3)o2)C1` (stereo not drawn), the Potency was “inactive”.
In the case of `CCCc1ccc(OCCNC(=O)c2ccco2)cc1`, the Potency is reported as “inactive”.
For `CCN(CC(=O)NC(=O)NCc1ccccc1)Cc1nc2ccccc2c(=O)[nH]1`, the Potency was 2.24 µM (active).
For `CCc1ccc(/C=C2\SC(N3CCOCC3)=NC2=O)cc1`, the Potency was “inactive”.
With `CC(C)(C)c1ccc(SCCc2ccncc2)cc1` the Potency was 17.8 µM (active).
In the case of `Cc1cccc(CNS(=O)(=O)c2ccc(-c3cnc(C4CC4)o3)cc2)c1`, the Potency is reported as “inactive”.
With `O=C(CC(=O)N/N=C\c1ccc(F)cc1)NCCc1ccccc1` the Potency was “inactive”.
With `Cc1cc(NC(=O)CCN2CCN(Cc3ccccc3)CC2)ccc1Br` the Potency was “inactive”.
With `CC(=O)c1c(C)[nH]c(C(=O)COC(=O)c2cccc(S(=O)(=O)N(C)c3ccccc3)c2)c1C` the Potency was 5.62 µM (active).
With `Cc1cccc(N=C2NN=C(c3c[nH]c4ccccc34)CS2)c1` the Potency was 7.94 µM (active).
For `Cc1ccc(C(=O)NCCNC(=O)c2cnccn2)cc1`, the Potency was “inactive”.
For `Cc1ccc(CSc2nsc(C)c2C#N)cc1`, the Potency was “inactive”.
In the case of `CCOC(=O)N1CCN(S(=O)(=O)c2ccc(Br)cc2)CC1`, the Potency is reported as “inactive”.
For `S=C(NNC(=S)NC1CC2C=CC1C2)NC1CC2C=CC1C2` (stereo not drawn), the Potency was “inactive”.
For `O=C(Nc1nnc(C2=COCCO2)o1)c1ccc([N+](=O)[O-])s1`, the Potency was 3.16 µM (active).
For `CC(Oc1ccc(Cl)cc1Cl)C(=O)/C=C/N(C)C` (stereo not drawn), the Potency was “inactive”.
With `Cc1ccnc(N2C(=O)c3ccccc3C2Nc2ccc3c(c2)OCCO3)c1` (stereo not drawn) the Potency was “inactive”.
With `CC[C@]1(c2ccccc2OC)C(=O)N(C(=O)OC)N1C(=O)OC` the Potency was “inactive”.
With `Cc1cccc(C)c1OCCN1CCOCC1` the Potency was “inactive”.
For `CCN(CC)S(=O)(=O)c1ccc(-c2cn3ccc(C)cc3n2)cc1`, the Potency was “inactive”.
In the case of `COCCN(C(=O)CCC(=O)Nc1ccccn1)C(C(=O)NCCC(C)C)c1ccc(OC)cc1` (stereo not drawn), the Potency is reported as “inactive”.
In the case of `CC1CN(C(=S)Nc2cccc(F)c2)CC(C)O1` (stereo not drawn), the Potency is reported as “inactive”.
For `Cc1ccc(CNC(=O)c2c(-c3ccccc3)noc2C)cc1`, the Potency was “inactive”.
With `COc1ccc(/C=C(\C#N)c2c[nH]c3ccccc23)cc1` the Potency was “inactive”.
With `OC(COc1ccc(F)cc1Cl)CN1CCc2ccccc2C1` (stereo not drawn) the Potency was “inactive”.
For `COc1ccc(NC(=O)CCN2C(=O)/C(=C/c3ccc4c(c3)OCO4)SC2=S)cc1`, the Potency was “inactive”.
In the case of `O=C(c1cccc(Cl)c1)N1CCN(Cc2ccccc2)CC1`, the Potency is reported as “inactive”.
For `Cc1ccc(C(=O)NC23CC4CC(CC(C4)C2)C3)c(Cl)c1`, the Potency was “inactive”.
In the case of `CC(C)c1ccc(NC(=O)NC2CCCCC2)cc1`, the Potency is reported as “inactive”.
For `Cc1cccc(C(=O)NCC(=O)OCC(=O)N2CC3(C)CC2CC(C)(C)C3)c1` (stereo not drawn), the Potency was “inactive”.
With `Cc1c(CC(=O)NCC(=O)NCC(=O)O)c(=O)oc2cc3oc4c(c3cc12)CCCC4` the Potency was “inactive”.
With `COc1ccc(C(=O)NC(=S)Nc2ccccc2N2CCN(S(C)(=O)=O)CC2)cc1OC` the Potency was “inactive”.
With `CCn1ccnc1CN(C)C(=O)c1cc(COc2ccc(Cl)cc2OC)on1` the Potency was “inactive”.
For `CC(C)CC(=O)N1CCN(Cc2cccc(Cl)c2)CC1`, the Potency was “inactive”.
With `CCCn1nnnc1NC(=O)COc1ccc(Cl)cc1C` the Potency was 2 µM (active).
In the case of `COc1ccccc1CNC(=O)C1CCN(S(=O)(=O)c2ccc3c(c2)CC(C)N3C(=O)C2CC2)CC1` (stereo not drawn), the Potency is reported as “inactive”.
In the case of `CCC1(CC)NC(=O)N(Cc2nc3ccccc3s2)C1=O`, the Potency is reported as 3.55 µM (active).
In the case of `COc1ccc(Nc2nc(=O)[nH]nc2C)cc1`, the Potency is reported as “inactive”.
For `Cc1cc(C)c2c(NC(=O)C3CC3)nn(C)c2n1`, the Potency was “inactive”.
For `COc1cc(/C=N/NC(=O)Cc2ccccc2)cc(OC)c1OC`, the Potency was “inactive”.
With `C/C(=N/NC(=O)c1cc(Cl)ccc1O)C12CC3CC(CC(C3)C1)C2` the Potency was “inactive”.
With `O=C(Nc1nc2c(F)cc(F)cc2s1)C1COc2ccccc2O1` (stereo not drawn) the Potency was “inactive”.
With `Cc1[nH]n(C(N)=S)c(=O)c1N=Nc1ccc(Cl)cc1Cl` the Potency was 2.82 µM (active).
For `COc1ccc(-c2nonc2NC(=O)c2oc3ccc(F)cc3c2C)cc1OC`, the Potency was “inactive”.
For `CC(=O)Nc1ccc(S(=O)(=O)N(C)c2nc3ccccc3nc2Cl)cc1`, the Potency was “inactive”.
For `N#Cc1cccc(CN2CCC(=O)N([C@H](CO)c3ccccc3)CC2)c1`, the Potency was “inactive”.
With `CCC(C)[C@H](NC(=O)N1CCn2c1nc1ccccc12)C(=O)NCc1ccc(OC)cc1` (stereo partly drawn) the Potency was “inactive”.
For `O=C(O)c1ccc(/C=N/NC(=O)c2ccc(Br)cc2)cc1`, the Potency was “inactive”.
In the case of `Cc1cccc(NS(=O)(=O)c2ccc(C(=O)NCC(C)(C)N3CCOCC3)cc2)c1C`, the Potency is reported as “inactive”.
With `COc1cnc(-c2ccccn2)nc1Oc1ccc(C(C)(C)C)cc1` the Potency was 12.6 µM (active).
In the case of `O=C(C1CC(=O)N(C2CCCCC2)C1)N1CCN(c2ccccc2)CC1` (stereo not drawn), the Potency is reported as “inactive”.
With `COc1ccc(CC(=O)N/N=C/c2cc([N+](=O)[O-])cc(Br)c2O)cc1` the Potency was 3.16 µM (active).
In the case of `Cc1ccc(NS(=O)(=O)c2ccc3c(c2)n(C)c(=O)c(=O)n3C)c(C)c1`, the Potency is reported as “inactive”.
For `NS(=O)(=O)c1cccc(NC(=O)CSc2nc3ccccc3n2-c2ccccc2)c1`, the Potency was “inactive”.
In the case of `CCCN1CNC(=S)N(CCc2ccccc2)C1`, the Potency is reported as 3.16 µM (active).
For `CNC(=O)C(=O)N/N=C/c1ccccn1`, the Potency was “inactive”.
With `COc1cccc(CN(C)C(=O)CC23CC4CC(CC(C4)C2)C3)c1OC` the Potency was “inactive”.
In the case of `Cc1cc(=O)oc2c3c(cc(OCC(=O)NCc4ccccn4)c12)OC(C)(C)CC3`, the Potency is reported as “inactive”.
For `CCOC(=O)C1=C(O)CSC1=Nc1cccc(Cl)c1`, the Potency was “inactive”.
In the case of `C=CCSc1nnc(N2C(=O)C(O)=C(C(=O)c3ccco3)C2c2ccc(F)cc2)s1` (stereo not drawn), the Potency is reported as “inactive”.
For `O=C(NNC(=S)NCc1ccccc1)c1ccc(OC(F)F)cc1`, the Potency was “inactive”.
For `Cc1cccc(S(=O)(=O)CC(=O)Nc2nc(-c3ccccc3)cs2)c1`, the Potency was “inactive”.
For `CC(Oc1ccc(Br)cc1Br)C(=O)NC1CCCC1` (stereo not drawn), the Potency was “inactive”.
For `S=C(NNC(=S)NC1CC2CCC1C2)NC1CC2C=CC1C2` (stereo not drawn), the Potency was “inactive”.
With `CC1CCN(c2ccc(C(=O)Nc3nnc(C4CC4)s3)cc2[N+](=O)[O-])CC1` the Potency was 17.8 µM (active).
In the case of `C/C(=C\C(=O)c1ccc(Br)cc1)N1CCCCC1`, the Potency is reported as “inactive”.
In the case of `C/C(=N\NC(=S)NC(C)C)c1ccc(C(C)(C)C)cc1`, the Potency is reported as 3.98 µM (active).
For `CCOC(=O)C1=C(C)Nc2nc3ccccc3n2C1c1cccs1` (stereo not drawn), the Potency was 5.01 µM (active).
In the case of `Cc1ccc(-c2cc(C(=O)N/N=C/C=C/c3ccccc3)n[nH]2)o1`, the Potency is reported as 20 µM (active).
With `C=CCNC(=S)NNc1ncnc2sc3c(c12)CC(C)(C)OC3` the Potency was 7.08 µM (active).
In the case of `CCCCNc1nc2c(c(=O)n(C)c(=O)n2C)n1Cc1cccc(OC)c1`, the Potency is reported as 4.47 µM (active).
For `O=C(Nc1ccc(S(=O)(=O)Nc2ncccn2)cc1)C12CC3CC(CC(C3)C1)C2`, the Potency was “inactive”.
In the case of `CCOC(=O)c1ccc(NC(=O)Cn2nnc(-c3ccc(C)cc3)n2)cc1`, the Potency is reported as “inactive”.
For `CC(=O)Nc1ccc(NC(=O)CN2C(=O)COc3ccc(S(=O)(=O)N4CCCCC4)cc32)cc1`, the Potency was “inactive”.
In the case of `CC1Sc2ccc(S(=O)(=O)CCC(=O)NCc3ccccc3Cl)cc2NC1=O` (stereo not drawn), the Potency is reported as “inactive”.
With `Cc1ccc(N/C=C/C(=O)c2ccccc2)cc1C` the Potency was “inactive”.
For `COc1cc(SC#N)ccc1N=Cc1c(C)[nH]n(-c2ccc(C)cc2)c1=O`, the Potency was 5.62 µM (active).
For `CN1CCN(C(=O)C(=O)c2cn(CC(=O)N3CCCC3)c3ccccc23)CC1`, the Potency was “inactive”.
With `CC(C)(C)CC(C)(C)NCC(O)COCCOc1ccc(Br)cc1` (stereo not drawn) the Potency was 11.2 µM (active).
In the case of `COc1ccc(NC(=O)c2cn(-c3ccccc3)nc2SC)cc1`, the Potency is reported as “inactive”.
With `O=C1NCC(=O)N(Cc2ccccc2)/C1=C/c1ccccc1` the Potency was “inactive”.

Source: PubChem BioAssay AID2546 (National Center for Advancing Translational Sciences (NCATS), 2010)
Potency is read from the fitted curve at half-maximal effect.
